Reference: PubChem BioAssay
Activity calls are given as the source filed them.

Key:
[1] = E. coli DRC41 culture turbidity changes, primary screen, E. coli filamentation inducer project, strain DRC41, OD650, 48 h (AID 1152);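 also: E. coli MC1000 strain DRC41 lacking acrAB efflux pump and sulA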; details: E. coli DRC41 (acrAB sulA), higher = more signal, called active from +8 up or from −8 down
[2] = small-molecule binders of probe aLefty1, primary screen, biochemical, small-molecule microarray, 635/667 nm fluorescence (AID 1153); details: higher = more signal;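 also: score merges spot fluorescence with signal-to-noise ratio from the scanned slide images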
[3] = PSAC antagonists in infected red cells, primary screen, cell-based, P. falciparum Indochina, OD700, 1 h (AID 1154); details: P. falciparum Indochina infected RBC osmotic lysis, higher = more signal, called active from +8 up or from −8 down
[4] = PSAC antagonists in infected red cells, primary screen, cell-based, P. falciparum Indochina, OD700, 2 h (AID 1155);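 also: lysis reports solute entry through the parasite surface anion channel PSAC; channel blockers reduce lysis of infected cells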; details: P. falciparum Indochina infected erythrocytes, osmotic lysis OD700; higher = more signal, called active from +8 up or from −8 down
[5] = osmotic lysis modulators in infected erythrocytes, primary screen, PSAC antagonist project, cell-based, P. falciparum Indochina, OD700, 3 h (AID 1156); details: higher = more signal, called active from +8 up or from −8 down
[6] = PSAC antagonists in infected red cells, primary screen, cell-based, P. falciparum Indochina, OD700, 18 h (AID 1157); details: P. falciparum Indochina infected erythrocytes, osmotic lysis OD700, 18 h; higher = more signal, called active from +8 up or from −8 down
[7] = modulators of S6 phosphorylation in cells, primary screen, cell-based, A549, cytoblot, luminescence, serum-stimulated (AID 1158); details: A549 phospho-S6 cytoblot, 5 h, higher = more signal;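 also: serum-stimulated A549 lung adenocarcinoma cells; signal is phosphorylated S6 detected by cytoblot immunostaining with HRP secondary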
[8] = target: NADPH oxidase 2 (Homo sapiens) (UniProt P04839); test: NOX2-dependent H2O2 signal modulators, primary screen, NOX inhibitor project, cell-based, HEK293-NOX2, PMA-stimulated, Amplex Red fluorescence (AID 1159); details: 45 min, higher = more signal, called active from +8 up or from −8 down; also: test concentration not given here
[9] = target: NADPH oxidase 4 (Homo sapiens) (UniProt Q9NPH5); test: NOX4-dependent H2O2 signal modulators, primary screen, NOX inhibitor project, cell-based, HEK293-NOX4, tetracycline-induced, Amplex Red fluorescence (AID 1160); details: 45 min, higher = more signal, called active from +8 up or from −8 down
[10] = target: NADPH oxidase 5 (Homo sapiens) (UniProt Q96PH1); test: NOX5-dependent H2O2 signal modulators, primary screen, NOX inhibitor project, cell-based, HEK293-NOX5, Amplex Red fluorescence (AID 1161); details: HEK293-NOX5, ionomycin, 45 min, higher = more signal
[11] = A549 cell viability effects, profiling panel, calcein-AM fluorescence, 48 h, basal (AID 1162); details: higher = more signal; also: test concentration not given here
[12] = adipocyte viability effects, profiling panel, cell-based, 3T3-L1 adipocytes, calcein-AM fluorescence, 48 h, basal (AID 1163); details: 3T3-L1 adipocytes viability, higher = more signal; also: test concentration not given here
[13] = HepG2 cell viability effects, profiling panel, calcein-AM fluorescence, 48 h, basal (AID 1164); details: higher = more signal; also: test concentration not given here
[14] = MM1S cell viability effects, profiling panel, calcein-AM fluorescence, 48 h, basal (AID 1165); details: higher = more signal;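 also: viability of MM1S multiple myeloma cells under basal unstimulated conditions; test concentration not given here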
[15] = basal RPMI8226 viability, no added stimulus, profiling panel, cell-based, calcein-AM fluorescence, 48 h, PK04 Diversity Set (AID 1166); details: RPMI8226 myeloma viability, higher = more signal;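 also: cells grown under basal conditions without added stimulus; test concentration not given here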
[16] = basal HepG2 mitochondrial membrane potential changes, profiling panel, cell-based, JC-1 fluorescence, 24 h, 100 nL compound (AID 1167); details: higher = more signal; also: test concentration not given here
[17] = basal 3T3-L1 adipocyte mitochondrial potential changes, profiling panel, cell-based, JC-1 fluorescence, 3T3-L1 adipocytes, 24 h, 100 nL compound (AID 1168); details: JC-1 mitochondrial fluorescence, higher = more signal, called active from +8 up or from −8 down; also: test concentration not given here
[18] = basal RPMI8226 mitochondrial membrane potential changes, profiling panel, cell-based, JC-1 fluorescence, 24 h, 100 nL compound (AID 1169); details: RPMI8226 myeloma, JC-1 mitochondrial potential fluorescence, higher = more signal; also: test concentration not given here
[19] = basal MM1S mitochondrial membrane potential changes, profiling panel, cell-based, JC-1 fluorescence, 24 h, 100 nL compound (AID 1170); details: higher = more signal; also: test concentration not given here
[20] = A549 lung cancer cell viability effects, profiling panel, resazurin fluorescence, 24 h, PK04 Diversity Set (AID 1171); details: higher = more signal, called active from +8 up or from −8 down; also: test concentration not given here

NADPH oxidase 4 (Homo sapiens), sequence (Q9NPH5 whole entry, looked up): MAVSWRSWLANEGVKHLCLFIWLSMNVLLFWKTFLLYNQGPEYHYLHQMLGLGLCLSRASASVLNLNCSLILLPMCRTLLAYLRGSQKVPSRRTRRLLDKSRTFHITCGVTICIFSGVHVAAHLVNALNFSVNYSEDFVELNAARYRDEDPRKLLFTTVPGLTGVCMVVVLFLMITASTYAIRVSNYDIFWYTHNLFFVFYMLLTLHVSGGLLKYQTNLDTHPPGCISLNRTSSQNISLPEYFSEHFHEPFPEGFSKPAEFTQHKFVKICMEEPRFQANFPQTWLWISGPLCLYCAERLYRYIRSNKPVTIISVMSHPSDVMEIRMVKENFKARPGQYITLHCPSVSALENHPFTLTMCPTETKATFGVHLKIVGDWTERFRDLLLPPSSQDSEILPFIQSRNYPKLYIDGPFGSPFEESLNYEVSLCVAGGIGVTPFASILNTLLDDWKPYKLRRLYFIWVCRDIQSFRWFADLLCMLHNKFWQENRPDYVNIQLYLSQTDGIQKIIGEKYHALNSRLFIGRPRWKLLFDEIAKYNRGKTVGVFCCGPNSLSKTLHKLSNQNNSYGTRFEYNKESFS
NADPH oxidase 2 (Homo sapiens), sequence (P04839 whole entry, looked up): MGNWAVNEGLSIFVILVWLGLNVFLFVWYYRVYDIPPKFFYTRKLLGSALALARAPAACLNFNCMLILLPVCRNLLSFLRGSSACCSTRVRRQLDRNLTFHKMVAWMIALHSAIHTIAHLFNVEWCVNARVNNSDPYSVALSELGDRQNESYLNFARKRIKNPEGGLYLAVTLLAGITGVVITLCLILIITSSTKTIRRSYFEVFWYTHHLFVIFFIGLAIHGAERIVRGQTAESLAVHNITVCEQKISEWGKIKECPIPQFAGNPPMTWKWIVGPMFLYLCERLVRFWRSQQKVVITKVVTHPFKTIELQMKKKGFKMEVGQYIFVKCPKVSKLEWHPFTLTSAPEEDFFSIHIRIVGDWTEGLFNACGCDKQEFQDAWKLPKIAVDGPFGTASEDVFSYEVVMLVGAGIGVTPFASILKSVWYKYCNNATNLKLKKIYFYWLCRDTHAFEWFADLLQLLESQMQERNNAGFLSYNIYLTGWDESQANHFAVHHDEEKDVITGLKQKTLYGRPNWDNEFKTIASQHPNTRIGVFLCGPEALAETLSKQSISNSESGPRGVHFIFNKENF
NADPH oxidase 5 (Homo sapiens), sequence (Q96PH1 whole entry, looked up): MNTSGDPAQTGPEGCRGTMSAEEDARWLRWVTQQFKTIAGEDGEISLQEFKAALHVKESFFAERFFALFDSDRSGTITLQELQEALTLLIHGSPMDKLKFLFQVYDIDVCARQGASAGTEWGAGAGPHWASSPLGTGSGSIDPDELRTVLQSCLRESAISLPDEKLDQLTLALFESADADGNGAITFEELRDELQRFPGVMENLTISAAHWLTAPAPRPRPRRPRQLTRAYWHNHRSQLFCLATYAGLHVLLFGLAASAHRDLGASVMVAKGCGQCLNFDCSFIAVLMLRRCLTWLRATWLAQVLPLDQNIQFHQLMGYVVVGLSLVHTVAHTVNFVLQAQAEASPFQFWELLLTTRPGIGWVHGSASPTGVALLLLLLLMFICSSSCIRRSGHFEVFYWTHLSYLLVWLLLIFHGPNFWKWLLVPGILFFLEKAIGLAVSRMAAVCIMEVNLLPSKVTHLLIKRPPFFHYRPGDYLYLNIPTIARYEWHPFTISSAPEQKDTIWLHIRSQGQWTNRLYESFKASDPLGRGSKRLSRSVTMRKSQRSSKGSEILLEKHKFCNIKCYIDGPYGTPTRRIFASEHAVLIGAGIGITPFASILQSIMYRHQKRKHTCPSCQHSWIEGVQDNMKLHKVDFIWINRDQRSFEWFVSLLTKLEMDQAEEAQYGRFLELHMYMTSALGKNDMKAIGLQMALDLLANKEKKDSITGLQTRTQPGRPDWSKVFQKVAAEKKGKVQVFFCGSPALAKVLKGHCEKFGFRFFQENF

| Compound | z-score [1] | composite z-score [2] | z-score [3] | z-score [4] | z-score [5] | z-score [6] | z-score [7] | z-score [8] | z-score [9] | z-score [10] | z-score [11] | z-score [12] | z-score [13] | z-score [14] | z-score [15] | z-score [16] | z-score [17] | z-score [18] | z-score [19] | z-score [20] |
| --- | --- | --- | --- | --- | --- | --- | --- | --- | --- | --- | --- | --- | --- | --- | --- | --- | --- | --- | --- | --- |
| CCOC(=O)C1=CC[C@@H](c2ccc(F)cc2)N(S(=O)(=O)c2ccc(C)cc2)[C@H]1c1ccc([N+](=O)[O-])cc1 | 0.251 (inactive) | -0.0946 | 1.83 (inactive) | 1.12 (inactive) | -0.186 (inactive) | 1.22 (inactive) | -0.399 | 1.36 (inactive) | 0.856 (inactive) | 1.4 | -0.606 | -0.415 | -0.661 | -0.724 | 0.192 | 1.65 | -0.754 (inactive) | 0.235 | -0.862 | 1.8 (inactive) |
| NC(=O)N1C(=O)C2C(C1=O)C1C=C(CCCO)C2C(c2ccc(CN3CCCC3)cc2)N1Cc1cccc(OC(F)(F)F)c1 (stereo not given) | -0.267 (inactive) | -0.101 | 1.86 (inactive) | 0.63 (inactive) | 0.0703 (inactive) | 0.208 (inactive) | -0.267 | -1.4 (inactive) | -0.76 (inactive) | -1.04 | 0.0272 | -0.0602 | -0.215 | -3.34 | -0.614 | 0.221 | -0.348 (inactive) | 0.708 | -0.275 | 0.657 (inactive) |
| NCCCC[C@@H]1NC(=O)[C@H]2C[C@@H](C(=O)O)[C@@H](c3cccc(OCCO)c3)N2C1=O | -1.23 (inactive) | 0.951 | -1.87 (inactive) | -0.195 (inactive) | 0.452 (inactive) | 0.253 (inactive) | -0.993 | 2.14 (inactive) | 0.834 (inactive) | 0.415 | -0.917 | -0.61 | 0.274 | -1.81 | 0.0324 | -2.23 | 0.0425 (inactive) | -0.392 | -0.658 | 0.506 (inactive) |
| COc1ccccc1CN1C(=O)c2ccccc2[C@@H](C(=O)NCCCN(C)C)[C@@H]1c1ccc(CO)cc1 | 1.21 (inactive) | -0.552 | 2.02 (inactive) | -0.141 (inactive) | 0.445 (inactive) | -0.583 (inactive) | 0.506 | 0.676 (inactive) | -0.436 (inactive) | -2.04 | 1.29 | 0.608 | 1.07 | 0.376 | 0.0552 | 3.31 | 0.629 (inactive) | 0.262 | 0.325 | 0.997 (inactive) |
| COc1cc2c(cc1O)C(C1CC1)N(Cc1ccc([N+](=O)[O-])o1)CC2 (stereo not given) | -1.03 (inactive) | 0.0446 | 23.7 (active) | 6.01 (inactive) | 0.359 (inactive) | 0.892 (inactive) | 0.106 | -4.17 (inactive) | -2.46 (inactive) | -3.45 | -0.37 | 0.393 | -0.181 | -0.201 | 0.741 | -1.57 | -0.0836 (inactive) | -0.748 | 0.0309 | 0.533 (inactive) |
